Experimental findings from publication PMC12350791 are described below.

Sequence of EFTUD2, Q15029 (Q15029 whole entry): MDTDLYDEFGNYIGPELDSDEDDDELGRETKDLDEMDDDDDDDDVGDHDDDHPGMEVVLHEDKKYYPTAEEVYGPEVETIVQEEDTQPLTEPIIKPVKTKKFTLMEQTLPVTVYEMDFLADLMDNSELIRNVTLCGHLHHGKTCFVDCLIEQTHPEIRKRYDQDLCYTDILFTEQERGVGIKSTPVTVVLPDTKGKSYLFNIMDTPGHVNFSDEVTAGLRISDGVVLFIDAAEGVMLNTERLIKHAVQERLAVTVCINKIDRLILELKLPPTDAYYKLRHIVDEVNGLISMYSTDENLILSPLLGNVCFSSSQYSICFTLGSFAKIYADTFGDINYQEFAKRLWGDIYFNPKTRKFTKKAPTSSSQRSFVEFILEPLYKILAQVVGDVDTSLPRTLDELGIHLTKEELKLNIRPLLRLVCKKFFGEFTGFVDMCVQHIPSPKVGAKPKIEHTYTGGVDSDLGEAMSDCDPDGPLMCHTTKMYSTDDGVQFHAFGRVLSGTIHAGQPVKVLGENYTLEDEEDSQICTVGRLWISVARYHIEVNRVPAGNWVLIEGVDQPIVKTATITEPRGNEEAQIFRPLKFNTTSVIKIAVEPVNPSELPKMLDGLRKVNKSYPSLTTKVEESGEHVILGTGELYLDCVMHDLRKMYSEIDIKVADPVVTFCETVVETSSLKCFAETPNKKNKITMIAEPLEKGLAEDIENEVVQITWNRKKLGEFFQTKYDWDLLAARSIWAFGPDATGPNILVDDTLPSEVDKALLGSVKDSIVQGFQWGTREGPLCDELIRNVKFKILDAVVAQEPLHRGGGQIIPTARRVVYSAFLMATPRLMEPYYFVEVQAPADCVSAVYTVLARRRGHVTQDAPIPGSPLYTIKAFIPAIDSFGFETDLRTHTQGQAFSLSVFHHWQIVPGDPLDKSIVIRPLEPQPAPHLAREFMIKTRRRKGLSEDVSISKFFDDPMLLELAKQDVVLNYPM
Sequence of USP39, Q53GS9 (Q53GS9 whole entry): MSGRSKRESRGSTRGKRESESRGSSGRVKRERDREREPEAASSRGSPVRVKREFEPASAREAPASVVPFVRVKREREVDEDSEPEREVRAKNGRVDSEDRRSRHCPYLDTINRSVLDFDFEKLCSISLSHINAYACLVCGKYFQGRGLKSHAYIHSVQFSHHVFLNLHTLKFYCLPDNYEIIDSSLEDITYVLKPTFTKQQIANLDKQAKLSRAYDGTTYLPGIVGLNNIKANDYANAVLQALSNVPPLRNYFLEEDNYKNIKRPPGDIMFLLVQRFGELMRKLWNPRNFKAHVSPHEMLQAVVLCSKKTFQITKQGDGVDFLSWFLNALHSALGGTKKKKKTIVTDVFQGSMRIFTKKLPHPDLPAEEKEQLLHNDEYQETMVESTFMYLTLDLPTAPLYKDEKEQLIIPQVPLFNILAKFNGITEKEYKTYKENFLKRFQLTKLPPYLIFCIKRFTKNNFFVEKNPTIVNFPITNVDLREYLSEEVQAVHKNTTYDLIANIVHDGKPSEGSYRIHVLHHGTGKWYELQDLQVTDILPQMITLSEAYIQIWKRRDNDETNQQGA
Sequence of PLRG1, O43660 (O43660 whole entry): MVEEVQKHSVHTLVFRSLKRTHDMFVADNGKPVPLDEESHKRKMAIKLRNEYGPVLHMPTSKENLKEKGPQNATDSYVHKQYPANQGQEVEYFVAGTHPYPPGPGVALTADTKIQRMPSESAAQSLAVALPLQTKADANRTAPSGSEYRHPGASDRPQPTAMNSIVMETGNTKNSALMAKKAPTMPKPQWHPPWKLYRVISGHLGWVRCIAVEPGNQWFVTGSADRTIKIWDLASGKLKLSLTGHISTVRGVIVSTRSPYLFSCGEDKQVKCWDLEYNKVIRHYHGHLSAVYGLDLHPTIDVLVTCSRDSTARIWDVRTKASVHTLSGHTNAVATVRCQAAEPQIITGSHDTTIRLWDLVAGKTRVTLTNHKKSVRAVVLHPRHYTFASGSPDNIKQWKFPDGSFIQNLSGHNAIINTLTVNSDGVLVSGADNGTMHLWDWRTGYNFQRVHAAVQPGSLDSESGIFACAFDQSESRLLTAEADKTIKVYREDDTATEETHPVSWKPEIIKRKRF

The test concerns the target PRPF8 (UniProt Q6P2Q9). Description: cross-linking mass spectrometry. The following applies: DSBSO, in cells or nuclear extract, not told apart.
With USP39, Q53GS9, the cross-linked residues entry is listed as “K508 - K983”.
The same measure for EFTUD2, Q15029: “K405 - K218”.
For PLRG1, O43660 the value was “K320 - K666”.
